Laboratory results: PubChem BioAssay (EPA / NIEHS)
Active and inactive are the calls of the source. Rule for the calls: active = hit-call score of the fitted dose curve at least 0.9, where 1 is the maximum; inactive = score below 0.9.

Molecular target: Cellular tumor antigen p53 (Homo sapiens) (UniProt P04637)
Test: ATG_p53_CIS: Attagene CIS-FACTORIAL HepG2 Assay for human p53 Transcription Factor (AID 2282994)
Details: HepG2 p53 cis-element reporter, Attagene mRNA; actives raise or lower the signal
In short: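 Read-out: reporter mRNA by RT-PCR plus capillary electrophoresis with fluorescence detection. Human HepG2 liver cells carried transfected multi-reporter cis-element constructs, dosed 24 h. Gain or loss of signal fitted bidirectionally against DMSO control.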

Cellular tumor antigen p53 (Homo sapiens), sequence (P04637 whole entry, looked up): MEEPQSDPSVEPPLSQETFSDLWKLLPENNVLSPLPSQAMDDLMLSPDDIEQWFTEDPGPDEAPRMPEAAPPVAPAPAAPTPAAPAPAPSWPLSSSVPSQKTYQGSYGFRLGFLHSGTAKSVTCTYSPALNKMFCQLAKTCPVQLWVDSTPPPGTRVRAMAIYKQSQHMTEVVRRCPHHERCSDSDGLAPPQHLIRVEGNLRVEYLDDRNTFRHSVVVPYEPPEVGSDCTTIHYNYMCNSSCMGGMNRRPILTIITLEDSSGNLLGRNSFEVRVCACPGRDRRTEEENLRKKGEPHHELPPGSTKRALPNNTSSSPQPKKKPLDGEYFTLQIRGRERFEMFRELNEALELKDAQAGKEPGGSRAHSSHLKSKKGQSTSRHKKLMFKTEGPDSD

Row | SMILES | outcome
1 | CCN(CC)c1ccccc1 | inactive
2 | FC(F)(F)C(F)(C(F)(F)F)C(F)(F)C(F)(F)CC1CO1 (stereo not drawn) | inactive
3 | CCN(CC)C1CCCCC1 | inactive
4 | CCOc1ccc(C(C)(C)COCc2cccc(Oc3ccccc3)c2)cc1 | inactive
5 | CCCCN(CC)C(=O)SCCC | inactive
6 | COP(=O)(O)OC | inactive
7 | Cc1cccc(N)c1 | inactive
8 | O=C(O)C1C(C(=O)O)C2(Cl)C(Cl)=C(Cl)C1(Cl)C2(Cl)Cl (stereo not drawn) | inactive
9 | OCC1CO1 (stereo not drawn) | inactive
10 | O=P(OCC(Br)CBr)(OCC(Br)CBr)OCC(Br)CBr (stereo not drawn) | inactive
11 | ClC1=C(Cl)C2(Cl)C3C(Cl)C(Cl)CC3C1(Cl)C2(Cl)Cl (stereo not drawn) | inactive
12 | OCC(F)(F)OC(F)(F)C(F)(F)OC(F)(F)CO | inactive
13 | C=CC(=O)OCC(CC)(COC(=O)C=C)COC(=O)C=C | inactive
14 | CC(Cl)CN(C)C (stereo not drawn) | inactive
15 | CO/N=C(/C(=O)OC)c1ccccc1COc1ccccc1C | inactive
16 | O=C(O)C(F)(F)OC(F)(F)C(F)(F)OC(F)(F)C(=O)O | inactive
17 | O=C(O)C=CC(F)(C(F)(F)F)C(F)(F)F | inactive
18 | ClC(Cl)(Cl)c1ccccc1 | inactive

Read-out: not listed separately
Test: BSK_3C_TissueFactor: BioMAP Diversity Plus: 3C Assay for Tissue Factor Biomarker Activity (AID 2282997)
Details: BioMAP 3C HUVEC, tissue factor biomarker readout; actives raise or lower the signal
In short: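 In this endothelial system, HUVEC are treated for 24 h and Tissue Factor is assessed by ELISA, normalised to DMSO.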

Row | SMILES | outcome | AC50
19 | CCN(CC)c1ccccc1 | inactive | 
20 | FC(F)(F)C(F)(C(F)(F)F)C(F)(F)C(F)(F)CC1CO1 (stereo not drawn) | inactive | 
21 | CCOP(=S)(OCC)SCSc1ccc(Cl)cc1 |  | 0.0123 µM (active)
22 | c1nc[nH]n1 | inactive | 
23 | c1cc2c3c(cccc3c1)CC2 | inactive | 
24 | CCCCC(CC)COP(=O)(Oc1ccccc1)Oc1ccccc1 (stereo not drawn) |  | 9.63 µM (active)
25 | CCOc1ccc(C(C)(C)COCc2cccc(Oc3ccccc3)c2)cc1 | inactive | 
26 | COP(=O)(O)OC | inactive | 
27 | Cc1cccc(N)c1 | inactive | 
28 | CC(C)(C)c1ccc(O)cc1 | inactive | 
29 | O=C(O)C1C(C(=O)O)C2(Cl)C(Cl)=C(Cl)C1(Cl)C2(Cl)Cl (stereo not drawn) | inactive | 
30 | Nc1cc2c3c(c1)C(c1ccccc1)=N[C@@H](NC(=O)c1cccnc1)C(=O)N3CC2 | inactive | 
31 | CCOP(=S)(OCC)SCSCC | inactive | 
32 | OCC1CO1 (stereo not drawn) | inactive | 
33 | O=P(OCC(Br)CBr)(OCC(Br)CBr)OCC(Br)CBr (stereo not drawn) | inactive | 
34 | c1ccc(OP(Oc2ccccc2)Oc2ccccc2)cc1 | inactive | 
35 | CCOS(=O)(=O)OCC | inactive | 
36 | ClC1=C(Cl)C2(Cl)C3C(Cl)C(Cl)CC3C1(Cl)C2(Cl)Cl (stereo not drawn) |  | 30.3 µM (active)
37 | CC(Cl)(Cl)C(=O)O | inactive | 
38 | OCC(F)(F)OC(F)(F)C(F)(F)OC(F)(F)CO | inactive | 
39 | CCCN(CCC)c1c([N+](=O)[O-])cc(C(C)C)cc1[N+](=O)[O-] | inactive | 
40 | C=CC(=O)OCC(CC)(COC(=O)C=C)COC(=O)C=C |  | 1.5 µM (active)
41 | CC(Cl)CN(C)C (stereo not drawn) | inactive | 
42 | O=C(O)C(F)(F)OC(F)(F)C(F)(F)OC(F)(F)C(=O)O | inactive | 
43 | [N-]=[N+]=[N-] | inactive | 
44 | O=C(O)C=CC(F)(C(F)(F)F)C(F)(F)F | inactive | 
45 | CCCCc1ccccc1 | inactive | 
46 | ClC(Cl)(Cl)c1ccccc1 | inactive | 
47 | O=[N+]([O-])c1ccccc1 | inactive | 
48 | CSC(C)(C)C=NO | inactive | 
